These results are taken from PubChem BioAssay (NCI).

What all share (test): NCI-60 one-dose screen, 48 h (100 = growth as untreated, 0 = no growth, -100 = all killed)
Holding throughout (conditions): 10 µM unless noted

For test [1], the system named is HCT-15 colon.
Test [2] deals with HT29 colon.
Test [3] relates to SNB-75 CNS.
For test [4], the system named is SNB-19 CNS.
Test [5] concerns U251 CNS.
The test system of test [6] is PC-3 prostate.
Test [7] concerns SK-MEL-5 melanoma.
For test [8], the system named is UACC-62 melanoma.
Test [9] relates to LOX IMVI melanoma.
Test [10] deals with SK-MEL-28 melanoma.
Test [11] has as its system SK-MEL-2 melanoma.
Test [12] deals with EKVX NSCLC.
Test [13] deals with SN12C renal.
In test [14] the test system is UO-31 renal.
The test system of test [15] is TK-10 renal.
Test [16] relates to ACHN renal.
For test [17], the system named is CAKI-1 renal.
Test [18] deals with A498 renal.
The subject of test [19] is CCRF-CEM leukemia.
The test system of test [20] is MOLT-4 leukemia.

Structures are written as SMILES. About 83,000 compounds went through this panel and 20% of them were active in at least one assay; those are over-represented in the sample as a whole.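 Cells were grown in 96-well plates and exposed to the test compound at a single concentration for 48 hours; results are reported as percent growth, with values below 10 considered active.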 A number with no mark means an inactive call. Active and inactive are the calls of the source.

In the case of `Cc1ccccc1/C=C1\CN(C(=O)OC(C)(C)C)C/C(=C\c2ccccc2C)C1=O`, the growth was 1.66% (active) in [1]; -26.4% (active) in test [2]; 53.4% in test [3]; 39.1% in test [4]; 0.0873% (active) in test [5]; 21.9% in [6]. Besides, the growth was 83% in test [7]; 28.7% in test [8]; -62.4% (active) in test [9]; 55.5% in test [10]; 86.4% in test [11]; 55.6% in test [12]. The growth was -6.85% (active) in test [13]; 31.9% in test [14]; 30.3% in [15]; -21.7% (active) in test [16]; 28.8% in test [17]; 84.8% in test [18]. The growth is 2.95% (active) in test [19] and 10.8% in [20].

On to `N#CC1C=CN(CC(N)=O)c2ccc3cccnc3c21` (stereo not drawn), for which the growth was 96.2% in test [1]; 88.3% in test [2]; 87.2% in test [3]; 96.1% in [4]; 91.7% in test [5]; 84.2% in [6]. In addition, the growth in test [7] is 96.5%; in test [8] it was 96.9%; in test [9], 97.5%; in test [10], 104%; in [11] it was 116%; in test [12], 97.9%. The growth in test [13] was 96.3%; in [14], 97.9%; in test [15] it was 115%; in test [16], 104%; in test [17], 91.2%; in [18], 85.9%. The growth in test [19] was 78%; in test [20], 98%.

For `CN(C)CCCC1(c2ccc(F)cc2)OCc2cc(-c3cncc4ccccc34)ccc21` (stereo not drawn), the growth was 38.3% in test [1]; 13.5% in test [2]; 41.6% in [3]; 54% in [4]; 3.14% (active) in test [5]; 44.9% in test [6]. Also, the growth in test [7] was -88.8% (active); in test [8] it was 11.5%; in test [9] it was 19.3%; in [10] it was -65% (active); in test [11], 58.7%; in [12], 76.2%. Moreover, the growth in test [13] is 43.1%; in [14], 29.9%; in test [15], 83.1%; in test [16], 36.9%; in [17], 28.2%; in test [18], 34.1%. The growth in [19] is 26.9%; in test [20] it was 14.6%.

Turning to `CCNc1nc(-c2ccc(Cl)c(OC)c2)c(-c2ccnc(NCCCNS(=O)(=O)c3ccc(Cl)cc3)n2)s1`, the growth in [1] is 61.6%; in test [2] it was 19.1%; in test [3], 77.6%; in test [4] it was 81.8%; in test [5], 51.9%; in test [6], 29.4%. Also, the growth in test [7] is 48.2%; in test [8], 29.7%; in test [9], 56.3%; in test [10] it was 38.9%; in test [11] it was -27.1% (active); in test [12], 75.4%. The growth in test [13] was 66.5%; in test [14], 64.9%; in test [15] it was 43.7%; in [16], 74.1%; in test [17], 59%; in test [19], 31.6%. Also, the growth in test [20] was 22.2%.

With `O=C(CI)NC1Oc2ccccc2-c2oc(=O)c(-c3ccccc3)cc21` (stereo not drawn), the growth in [1] was -83% (active); in test [2], -55% (active); in test [3], -20.9% (active); in test [4], 80.8%; in [5], -48.6% (active); in [6], -72.8% (active). In addition, the growth in test [7] is 85.5%; in [8] it was -22.8% (active); in [9], -82.8% (active); in [10], 46.3%; in test [11], -16.4% (active); in test [12], 70.4%. Moreover, the growth is -71.2% (active) in test [13]; -94.7% (active) in [14]; -73.5% (active) in test [15]; -91.3% (active) in [16]; -100% (active) in [17]; 82.1% in test [18]. For the same compound, the growth was -23.4% (active) in test [19] and -25.8% (active) in [20].

Take `c1cnc2[nH]cc(-c3csc(-c4cn(CCCN5CCOCC5)c5ccccc45)n3)c2c1`: the growth in test [1] is 14%; in test [2] it was 7.69% (active); in test [3], 20.1%; in test [4] it was 56.8%; in [5] it was 32.9%; in test [6] it was 19.6%. Further, the growth in test [7] was 38%; in test [8] it was 65.5%; in test [9] it was 30.6%; in test [10], 65.3%; in [11], 82.6%; in [12], 47.9%. The growth was 64.5% in test [13]; 23% in [14]; 69.6% in [15]; 32.8% in test [16]; 47.5% in [17]; 53.9% in test [18]. Besides, the growth was 17.4% in [19] and 16.6% in test [20].

On to `Cn1cc(-c2nc(-c3c[nH]c4ccncc34)cs2)c2ccccc21`, for which the growth is -21.6% (active) in [1]; 0.469% (active) in test [2]; 91% in [3]; 88.4% in test [4]; -43.8% (active) in test [5]; 61.5% in test [6]. Besides, the growth was 55.2% in [7]; 94.6% in [8]; -78% (active) in [9]; -79.8% (active) in test [10]; 93.1% in test [11]; 49% in test [12]. Moreover, the growth is 77.5% in [13]; 57.9% in test [14]; 88.3% in test [15]; 24.7% in test [16]; 19.8% in [17]; 0.202% (active) in test [19]. Moreover, the growth in [20] is 35.7%.
